# According to the supplement of paper PMC12067093, “Discovery and optimisation of a covalent ligand for TRIM25 and its application to targeted protein ubiquitination” (Chemical Science, 2025):
# Targets with the largest changes are over-represented here; the source holds about 21,000 in all.
# Target: PKN2_Q16513_118_LQELNAHIVVSDPEDITDCPR (UniProt Q16513)
# Assay: probe-labelled cysteine peptide fold change vs DMSO (competition) (log2 fold change); higher = less target engagement (more negative = stronger competition)
# Conditions: THP-1, incubation time: 4 h
# 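Also: competitive profiling in live THP-1 cells: cysteine peptides tagged with an iodoacetamide desthiobiotin (IA-DTB) probe, intensity after compound treatment relative to DMSO-treated cells.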
# Chain of UniProt Q16513 (Q16513 whole entry, looked up): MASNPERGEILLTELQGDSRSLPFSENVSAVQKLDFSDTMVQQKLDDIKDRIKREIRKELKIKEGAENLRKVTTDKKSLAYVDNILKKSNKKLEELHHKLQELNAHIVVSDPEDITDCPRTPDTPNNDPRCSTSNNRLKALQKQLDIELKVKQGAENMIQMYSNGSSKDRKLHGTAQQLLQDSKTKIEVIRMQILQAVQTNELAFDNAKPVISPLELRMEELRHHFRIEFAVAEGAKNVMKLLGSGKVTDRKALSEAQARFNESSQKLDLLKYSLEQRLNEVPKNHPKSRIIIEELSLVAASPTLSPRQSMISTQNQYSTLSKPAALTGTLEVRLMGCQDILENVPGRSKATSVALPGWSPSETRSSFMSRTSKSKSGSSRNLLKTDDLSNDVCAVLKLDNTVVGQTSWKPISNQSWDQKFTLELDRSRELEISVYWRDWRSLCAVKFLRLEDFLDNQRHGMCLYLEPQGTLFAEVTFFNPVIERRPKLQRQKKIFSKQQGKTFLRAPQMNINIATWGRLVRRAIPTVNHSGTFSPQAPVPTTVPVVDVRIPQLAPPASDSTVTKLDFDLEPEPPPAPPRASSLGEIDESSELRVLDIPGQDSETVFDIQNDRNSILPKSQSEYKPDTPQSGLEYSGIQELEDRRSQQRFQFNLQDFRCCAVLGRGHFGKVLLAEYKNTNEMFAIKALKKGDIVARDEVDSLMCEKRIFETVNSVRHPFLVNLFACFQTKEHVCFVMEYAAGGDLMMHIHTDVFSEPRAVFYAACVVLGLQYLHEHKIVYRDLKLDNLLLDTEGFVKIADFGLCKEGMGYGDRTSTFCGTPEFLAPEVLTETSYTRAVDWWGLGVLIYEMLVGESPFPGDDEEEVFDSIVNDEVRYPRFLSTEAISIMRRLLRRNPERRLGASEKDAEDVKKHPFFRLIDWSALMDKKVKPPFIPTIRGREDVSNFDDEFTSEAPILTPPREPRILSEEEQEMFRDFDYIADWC
structure (smiles),measurement,setting,value
Cc1cc(C(=O)N2CCCN(C(=O)CCl)CC2)ccc1-c1ccccc1 [compound 10],probe-labelled cysteine peptide fold change,10 µM,-0.00661
same,probe-labelled cysteine peptide fold change,50 µM,0.269
